Results from PubChem BioAssay AID759 (NMMLSC, 2007).
About 270 (0.14%) of roughly 190,000 compounds were called active. Another 2% or so got no clear call; they are omitted. Shown is part of a subset that was picked to be rich in actives. Unmarked numbers belong to inactive results.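 How the source made its calls: active means GTP binding activity at least 20% away from the 100% baseline, either lowered as inhibitor or raised as activator; inconclusive means flagged as likely green fluorescent, judged across all proteins in the well; inactive means the rest.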

Each molecule was assayed against GTPase HRas (Homo sapiens) (UniProt P01112) (assay: HRas wt fluorescent GTP binding changes, either direction – biochemical, wildtype, bead-based flow cytometry, multiplex, primary screen (AID 759;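 further: 0% = unlabeled GTP competition control and 100% = no-compound control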)). Conditions: GST-Ras wt beads, Bodipy-FL-GTP binding, at 10 µM, actives lie on both sides.
Chain of GTPase HRas (Homo sapiens) (P01112 whole entry, looked up): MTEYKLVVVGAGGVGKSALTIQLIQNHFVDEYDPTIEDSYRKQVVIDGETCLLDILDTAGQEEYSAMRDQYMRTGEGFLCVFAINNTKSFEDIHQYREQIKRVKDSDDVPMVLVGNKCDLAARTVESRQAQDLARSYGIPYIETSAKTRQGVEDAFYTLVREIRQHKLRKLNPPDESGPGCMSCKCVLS
Molecule `COc1ccc(CN2C(=O)NC(=O)/C(=C\c3ccc(OC)c(OC)c3OC)C2=O)cc1` has a GTP binding activity of 97%.
With `CCOc1ccc(C2SCC(=O)Nc3c2c(C)nn3C2CCOC(C)(C)C2)cc1` (stereo not given) the GTP binding activity was 73% (active).
In the case of `CC1=CC(=Cc2sc3ccccc3[n+]2C)C=C(C)O1`, the GTP binding activity is reported as 103%.
For `Cc1ccsc1C(=O)C1CCCN(Cc2ccc(O)cc2)C1` (stereo not given), the GTP binding activity was 98%.
With `CCCC(C)n1[nH]c(=O)c2c1NC(=O)CSC2c1ccc(OC)c(OC)c1` (stereo not given) the GTP binding activity was 98%.
